# EPAC2 antag = qHTS for Antagonist of cAMP-regulated guanine nucleotide exchange factor 2 (EPAC2): primary screen | Potency, µM (highest dose often 114 µM), for the others: top-dose activity, negative = inhibition, usual class: inhibitors | 360,000 tested, 0.18% active | EPAC2 GEF exchange of Rap1B-BODIPY-GDP, fluorescence; note: % is set by controls: 0 for no effect and ±100 for the full control effect; nearly all actives have a fitted effect of over 45% in size
# EPAC1 agonist = qHTS for Agonist of cAMP-regulated guanine nucleotide exchange factor 3 (EPAC1): primary screen | 360,000 tested, 0.073% active | Potency, µM (series often up to 154 µM), without a hit: at the highest dose activation, actives largely listed as activators | EPAC1 agonist qHTS, biochemical assay; response scale: 100% = response to 6.5 mM cAMP | Rap guanine nucleotide exchange factor 3 (Homo sapiens), O95398; note: nearly all actives have a fitted effect of over 60% in size
#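 Nucleotide exchange by EPAC1 (100 nM) on Rap1B–BODIPY-GDP (250 nM) in the presence of 50 uM GDP is tracked fluorescently at 480/540 nm over 30 min. Signals are normalized to a 6.5 mM cAMP control.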
# EPAC1 antag = qHTS for Antagonist of cAMP-regulated guanine nucleotide exchange factor 3 (EPAC1): primary screen | Rap guanine nucleotide exchange factor 3 (Homo sapiens), O95398 | 360,000 tested, 0.14% active | Potency, µM (top dose mostly 115 µM), without a hit: at the highest dose activity change, negative = inhibition, hits mostly inhibitors | EPAC1 GEF assay, Rap1b-BODIPY-GDP exchange fluorescence;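 note: plate controls were vehicle for no effect and positive control for full effect; nearly all actives have a fitted effect of over 50% in size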
# USP1 inh = Inhibitors of USP1/UAF1: Primary Screen; Ubiquitin carboxyl-terminal hydrolase 1 (Homo sapiens), O94782; recombinant USP1/UAF1, Ub-Rhodamine cleavage fluorescence; Potency, µM (top dose mostly 57.1 µM), for the others: at the top dose activity change, negative = inhibition, most hits filed as inhibitors; 390,000 tested, 0.23% active; AID 743255, 2014; note: % is set by controls: 0 for no effect and ±100 for the full control effect; nearly all actives have a fitted effect of over 60% in size
#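 In this screen, compounds sit with the deubiquitinase complex (1nM) for 15 min at room temperature before Ub-Rho is added at 150nM final. Fluorescence rise is then followed for 6 reads every 60 seconds.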
# EPAC2 ag = qHTS for Agonist of cAMP-regulated guanine nucleotide exchange factor 4 (EPAC2): primary screen. Rap guanine nucleotide exchange factor 4 (Homo sapiens), Q8WZA2. EPAC2 activation, biochemical qHTS; response scale: 100% = 6.5 mM cAMP response. Potency, µM (top dose mostly 154 µM), inactives show top-dose activation, actives largely listed as activators. 360,000 tested, 0.079% active. AID 720711, 2013; note: nearly all actives have a fitted effect of over 50% in size
#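 Guanine nucleotide exchange by EPAC2 is measured as reduced fluorescence of BODIPY-GDP once it is released from 250 nM Rap1B. Plates are read kinetically for 30 min at room temperature; results are scaled to 6.5 mM cAMP.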
# * hit, by the source's call; ? = inconclusive; . = no result shown; [ ] = dose if it differs, or a comment. Rows were chosen to be rich in hits. Some 0.44% of all compounds tested hit in one or more screens of this group. Calls come from the whole dose curve; as a rule, active = well fitted curve in the direction sought with a large enough effect; inconclusive = small, poorly fitted or top-dose-only effect, or another doubt; inactive = no such curve, though single readings can be large; an effect the other way counts as inactive or inconclusive. Potency is the fitted concentration of half-maximal effect.
SMILES,EPAC2 antag,EPAC1 agonist,EPAC1 antag,USP1 inh,EPAC2 ag
CN(C)c1ccc(C(=O)/C=C/c2ccc(Br)cc2)cc1,4%[57.1 µM],4%,16%,-23%,100µM*
O=C1C=C(N2CCOCC2)c2ccccc2C1=O,?,3%,10µM*,3.2µM*,22%
CCc1nc2c(OCc3ccc(C(F)(F)F)cc3)cccn2c1N(C)C(=O)c1ccc(C)cc1,16µM*,-31%,-21%,.,-6%
CN(CC(=O)Nc1ccc(F)cc1)C(=O)CSc1ccc2c(c1)OCCO2,-2%,14%,11%,-25%,3%
CCOc1ccc(NC(=O)C(C)n2c(=O)cc(-c3ccccc3)c3c(C)nn(C)c32)cc1 (configuration not stated),.,.,.,-14%,.
C#CC(C)(C)NS(=O)(=O)c1cc(-c2nnc(Nc3ccc(C)cc3)c3ccccc23)ccc1C,.,.,.,-28%,.
CC1CCN(C(=O)c2cccc(NC(=O)c3nsc4ccccc34)c2)CC1,.,.,.,-27%,.
COc1cccc2cc(-c3nc(-c4ccc(Cl)cc4)cs3)c(=O)oc12,.,.,.,-12%,.
O=c1c2ccccc2nc2n1CCC2,2%,9%,?,-11%,-1%
O=C1Cc2ccccc2C(=O)N1,?,9%,56µM*,.,20%
CCSC1=NSC2=NC(=O)/C(=C\c3coc4ccccc4c3=O)C(=N)N12,74%,45µM*,86%,22µM*,100µM*
O=C(O)c1ccc(/C=N/Nc2ccc(S(=O)(=O)N3CCCC3)cc2[N+](=O)[O-])cc1,3%,10%,3%,-9%,11%
N#C/C(=C\N1CCN(Cc2ccc3c(c2)OCO3)CC1)c1nc2ccccc2s1,8%,3%,-3%,32µM*,10%
CCOC(=O)c1c(-c2ccc(C)cc2)csc1NC(=O)c1cc(=O)c2cc(C)cc(C)c2o1,.,.,.,-27%,.
C=Cc1ccc(Cn2nc(-c3ccccc3)ccc2=O)cc1,22µM*,8%,-7%,-15%,3%
N=C1/C(=C\c2coc3ccccc3c2=O)C(=O)N=C2SC=CN12,157%,89µM*,60%,28µM*,112µM*
Cc1ccccc1N1CCN(S(=O)(=O)c2nnc(NC(=O)c3ccc(C(C)C)cc3)s2)CC1,.,.,.,-4%,.
COc1ccc2c(Cl)c(C(=O)N/N=C3\CCCC(=O)C3)sc2c1,20%,-4%,?,16µM*,1%
CCOC(=O)c1ccccc1-c1csc(NS(=O)(=O)c2ccc(Cl)cc2)n1,-6%,-1%,79µM*,-12%,8%
CCSc1nnc2c(n1)OC(c1ccc(C)cc1)N(C(C)=O)c1ccccc1-2 (configuration not stated),.,.,.,-21%,.
CCN(CC)c1ccc(/C=C(/C#N)c2nc3ccc(C)cc3[nH]2)c(OC(C)C)c1,1%,?,1%,25µM*,?
COC1OC(c2ccccc2)=C(c2cnc(N)nc2)c2ccc(F)cc21 (configuration not stated),40µM*,5%,-5%,.,10%
COc1ccc(Cl)cc1NS(=O)(=O)c1c(C)nc2scc(C)n2c1=O,.,.,.,-14%,.
COc1ccc(NC(=O)c2sc3nc[nH]c(=O)c3c2C)cc1OC,.,.,.,-19%,.
O=C(Cc1ccccc1)Nn1c(O)c(/C=C2\C=Nc3ccccc32)sc1=S,-4%,89µM*,-2%,32µM*,100µM*
SMILES,EPAC2 antag,EPAC1 agonist,EPAC1 antag,USP1 inh,EPAC2 ag
O=C1c2cccc3c(N4CCCCC4)ccc(c23)C(=O)N1c1ccc(O)cc1,101%,11%,14%,?,89µM*
Cc1ccc(S(=O)(=O)N2C(c3ccc(Cl)c(Cl)c3)CC=C(C(=O)O)C2c2ccc(Cl)cc2)cc1 (configuration not stated),63µM*,13%,-10%,.,-7%
COc1ccc(N2Cc3cccc(C(=O)Nc4cccc(F)c4)c3C2=O)cc1,.,.,.,-12%,.
O=C1NC(=S)S/C1=C\c1ccc(SCc2ccccc2)o1,?,19%,22µM*,-12%,14%
CCc1ccccc1NC(=O)c1ccc2c(c1)N(Cc1cc(C)ccc1C)C(=O)c1ccccc1S2(=O)=O,.,.,.,-21%,.
COc1ccc(C2=CC(=O)C[C@H](CN3C(=O)c4ccccc4C3=O)N(C(=O)OC(C)(C)C)O2)cc1,?,-2%,-9%,-17%,-6%
O=C1/C(=C/c2ccccn2)SC(=S)N1NS(=O)(=O)c1ccccc1,-14%,1%,-28%,-9%,-6%
Nc1ccc2c(c1)C(=O)C(=O)c1ccccc1-2,8.9µM*,-9%,?,1.3µM*,-12%
CNc1oc(/C=C/c2cc(OC)c(OC)c(OC)c2)nc1C#N,.,.,.,-22%,.
O=C1c2ccccc2C(=O)N1c1nc(-c2cccs2)cs1,56µM*,8%,?,2%,10%
CCOC(=O)C1=C(c2ccccc2)N=c2sc(=Cc3cc(OC)c(OC)c(OC)c3)c(=O)n2C1c1cccs1 (configuration not stated),6%,-3%,-4%,.,1%
Cc1cc(SCC(=O)c2ccc3c(c2)OCO3)nc2ccccc12,-4%,19%,0%,?,20%
O=[N+]([O-])c1ccc(NN=Cc2cccc([N+](=O)[O-])c2)cc1,-11%,11%,-3%,-28%,12%
Cc1nc(S/C(=C/c2ccc(-c3cc(Cl)ccc3C)o2)C(=O)O)n[nH]1,?,3%,2%,-11%,-13%
COc1ccccc1CNS(=O)(=O)c1cc(CN2C(=O)c3cccnc3C2=O)ccc1OC,-13%,-6%,-13%,-13%,0%
CSc1c(C#N)c(N)nc2sc(C(=O)c3ccc(Cl)c(Cl)c3)c(N)c12,11%,100µM*,-1%,-8%,12%
